The list is not random: actives were taken first. Their share in the collection is about 9.2%.
KDM4E inh – JMJD2E (human) inhibition. B2RXH2. JMJD2E catalytic domain, FDH-coupled NADH fluorescence (FDH is formaldehyde dehydrogenase). Potency, µM (series often up to 57.1 µM), for inactives: at the top dose activity change, negative = inhibition, actives largely listed as inhibitors. 1.6% of 230,000 active;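 further: 0% = wells with enzyme and -100% = buffer wells without enzyme; nearly all actives have a fitted effect of over 50% in size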
Target sequence (B2RXH2 1-337 limits assumed): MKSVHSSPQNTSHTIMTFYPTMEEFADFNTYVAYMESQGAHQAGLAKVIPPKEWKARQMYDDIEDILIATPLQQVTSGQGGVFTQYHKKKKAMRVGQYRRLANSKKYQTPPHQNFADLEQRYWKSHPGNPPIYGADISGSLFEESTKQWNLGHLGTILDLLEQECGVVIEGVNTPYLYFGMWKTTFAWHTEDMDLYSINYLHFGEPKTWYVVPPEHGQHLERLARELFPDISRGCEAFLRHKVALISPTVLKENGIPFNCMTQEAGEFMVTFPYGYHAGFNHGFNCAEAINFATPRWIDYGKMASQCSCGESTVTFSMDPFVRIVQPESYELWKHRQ
LMNA splice mod – changes lamin A minigene splicing in HeLa cells; HeLa LMNA splicing GFP/RFP minigene ratio, 48 h; Potency, µM (top dose mostly 46.1 µM), without a hit: at the highest dose ratio change, negative = inhibition, most hits filed as inhibitors; 0.01% of 200,000 active; AID 1487; active means well fitted inhibition curve with a large enough effect in the signal ratio, with a control signal flat, not every such curve was filed as active; inconclusive means small, poorly fitted or top-dose-only effect, or effect the other way, or a change in a side signal; the % refers to the signal ratio; further: on the % scale 0 is the no-effect control and ±100 the full control effect
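S3 HeLa cells stably expressing lamin A-EGFP splicing minigene plus DsRed2, 600 cells/well, 48 h compound exposure at 37C. Laser-scanning cytometry; analysed as GFP (500-530 nm)/RFP (575-640 nm) total intensity ratio; 0.5% DMSO vehicle.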
HttQ103 aggreg – reduces HttQ103-GFP aggregates in PC12 cells; AID 1688; 1.1% of 220,000 active; PC12 HttQ103-GFP aggregates, Acumen cytometry, 40 h; Potency, µM (highest dose often 46.1 µM), for inactives: at the highest dose activity change, negative = inhibition, usual class: inhibitors; active means well fitted curve in the direction sought with a large enough effect; inconclusive means small, poorly fitted or top-dose-only effect, or another doubt; inactive means no such curve, though single readings can be large; an effect the other way counts as inactive or inconclusive; further: on the % scale 0 is the no-effect control and ±100 the full control effect; nearly all actives have a fitted effect of over 60% in size
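PC12 cells stably carrying ecdysone-inducible HTT exon 1 Q103–GFP were induced with tebufenozide (100 nM final) and treated with library compounds in titration. GFP aggregates in lysates were counted by laser scanning cytometry.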
ALDH1A1 block – ALDH1A1 (human) enzyme inhibition | P00352 | Purified ALDH1A1, NADH fluorescence, propionaldehyde substrate | Potency, µM (doses to about 75.3 µM), without a hit: at the highest dose activity, negative = inhibition, actives largely listed as inhibitors | 7.3% of 220,000 active;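 further: plate controls were no enzyme wells and a reference inhibitor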
HPGD block – inhibitors of human 15-hydroxyprostaglandin dehydrogenase (HPGD) | P15428 | Potency, µM, for inactives: top-dose activity change, negative = inhibition, hits mostly inhibitors | purified HPGD, NADH fluorescence kinetic, PGE2 substrate | 4.3% of 150,000 active; further: on the % scale 0 is the no-effect control and ±100 the full control effect
Target sequence (P15428 whole entry, looked up): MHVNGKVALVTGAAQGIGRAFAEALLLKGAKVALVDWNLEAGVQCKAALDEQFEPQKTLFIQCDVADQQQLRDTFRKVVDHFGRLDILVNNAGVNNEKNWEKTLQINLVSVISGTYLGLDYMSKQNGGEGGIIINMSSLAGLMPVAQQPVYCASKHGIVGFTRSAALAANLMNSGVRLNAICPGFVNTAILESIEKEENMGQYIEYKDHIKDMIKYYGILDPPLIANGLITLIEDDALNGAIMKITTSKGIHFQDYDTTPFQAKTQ
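NADH formation kinetics: reaction with 30 uM PGE2 and 1 mM NAD+ (final), 20 nM enzyme, Tris-HCl pH 8 with Tween 20, after 15 min compound preincubation at room temperature. Fluorescence change, last versus first of five reads.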
HTT cytoprotect – protects HTT-Q103 PC12 cells, measured by ATP. PC12 HTT-Q103 induced, cytoprotection, ATP luminescence, 40 h. Potency, µM (series often up to 56.4 µM), inactives show cytoprotection (ATP increase), hits mostly activators. 0.14% of 230,000 active. AID 1471; active means well fitted curve in the direction sought with a large enough effect; inconclusive means small, poorly fitted or top-dose-only effect, or another doubt; inactive means no such curve, though single readings can be large; an effect the other way counts as inactive or inconclusive; further: % of control where 0% means no effect; nearly all actives have a fitted effect of over 45% in size
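Compounds added alongside 100 nM tebufenozide, which induces toxic Q103 huntingtin exon 1-GFP in stable PC12 cells; surviving cells quantified by luminescent ATP measurement. Medium: phenol red-free DMEM, 5% equine and 5% calf serum.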
Active calls of the source: *; [ ] = dose if it differs, or a comment. Unless noted, the call rests on the fitted dose curve; in most records, active means well fitted inhibition curve with a large enough effect (not every such curve was filed as active); inconclusive means small, poorly fitted or top-dose-only effect, or another doubt; inactive means no such curve, though single readings can be large or run the other way. Potency means the concentration at half of the fitted maximal effect.

Screening Cc1oc2cc(O)cc(O)c2c(=O)c1-c1ccc2c(c1)OCCCO2 returned KDM4E inh inconclusive, LMNA splice mod inconclusive, HttQ103 aggreg -19%, ALDH1A1 block 16µM*, HPGD block -29% and HTT cytoprotect -36%.
Screening O=C(CN1CCSC1=NCc1ccccc1)c1ccc(Cl)cc1 returned KDM4E inh 0%, LMNA splice mod inconclusive, HttQ103 aggreg 27%, ALDH1A1 block 0%, HPGD block -29% and HTT cytoprotect 11%[10 µM].
`N#Cc1cccc(-n2nnnc2-c2ccccn2)c1` gave KDM4E inh inconclusive, LMNA splice mod 3%, HttQ103 aggreg 11µM*, ALDH1A1 block inconclusive and HTT cytoprotect 3%[10 µM].
Screening Cc1ccc2c(C(=O)CN3CCN(C(=O)c4ccco4)CC3)c(C)[nH]c2c1 returned KDM4E inh -4%, HttQ103 aggreg -13%[9.22 µM] and HTT cytoprotect -4%[10 µM].
For Cc1ccccc1S(=O)(=O)NCc1cccnc1 the results were KDM4E inh -3%, LMNA splice mod 1%, HttQ103 aggreg -1%, ALDH1A1 block -6% and HPGD block 1%.
For Cc1cc(C(=O)CSc2nnnn2C)c(C)n1-c1ccc2c(c1)OCCO2 the results were KDM4E inh -5%, LMNA splice mod inconclusive, HttQ103 aggreg -18%, ALDH1A1 block inconclusive, HPGD block 25µM* and HTT cytoprotect 19%.
`Cc1cccc(NC(=O)NNC(=O)c2sccc2-n2cccc2)c1` gave KDM4E inh 0%, LMNA splice mod 3%[9.22 µM], HttQ103 aggreg 10%, ALDH1A1 block inconclusive and HTT cytoprotect -7%.
For NC(=S)N/N=C1\CCSc2ccc(Cl)cc21 the results were KDM4E inh inconclusive, HttQ103 aggreg 27%[9.22 µM] and HTT cytoprotect inconclusive.
For O=C(Nc1nnc(-c2ccc(F)cc2)o1)c1cc(Cl)sc1Cl the results were KDM4E inh inconclusive, LMNA splice mod inconclusive, HttQ103 aggreg 11µM*, ALDH1A1 block -3%, HPGD block -21% and HTT cytoprotect 7%[10 µM].
Screening O=c1c2c3c(sc2ncn1/N=C/c1ccc([N+](=O)[O-])o1)CCCC3 returned KDM4E inh 6%, LMNA splice mod 150%, HttQ103 aggreg 8%, ALDH1A1 block 0.2µM*, HPGD block -16% and HTT cytoprotect -111%.
`O=C[C@@H]1CCCN1C(=O)[C@@H]1CCCN1C(=O)OCc1ccccc1` gave ALDH1A1 block 7.9µM* and HTT cytoprotect -24%.
Screening CN(c1ccc(Cl)cc1)c1cc(=O)n(C)c2ccccc12 returned KDM4E inh -7%, LMNA splice mod inconclusive, HttQ103 aggreg -3%, ALDH1A1 block 10%, HPGD block 7.9µM* and HTT cytoprotect -36%.
Screening Cc1ccc(/C=c2\sc3nc(-c4ccccc4Br)nn3c2=O)o1 returned KDM4E inh -16%, LMNA splice mod -4%, HttQ103 aggreg 19%, ALDH1A1 block 13µM*, HPGD block 20µM* and HTT cytoprotect -53%[0.074 µM].
Cc1ccc2c(=O)[nH]c(Cc3ccccc3C(=O)O)nc2c1 was read as KDM4E inh -3%, HttQ103 aggreg -15%[9.22 µM] and HTT cytoprotect -19%[10 µM].
For NC(=S)n1[nH]c(-c2ccc([N+](=O)[O-])cc2)c(N=Nc2ccccc2[N+](=O)[O-])c1=O the results were KDM4E inh -13%, LMNA splice mod inconclusive, HttQ103 aggreg 4%, ALDH1A1 block inconclusive and HTT cytoprotect 12%[10 µM].
CCOC(=O)c1n[nH]c(=O)c2ccccc12 was read as KDM4E inh 1%, HttQ103 aggreg 1%, ALDH1A1 block 4% and HTT cytoprotect -15%.
For CCSc1nc(-c2ccccc2)c(C#N)c(=O)[nH]1 the results were KDM4E inh -14%, LMNA splice mod -10%, HttQ103 aggreg -7%, ALDH1A1 block inconclusive, HPGD block 28µM* and HTT cytoprotect -12%.
`COc1ccc2cc(CN(CC3CCCO3)C(=S)NCc3ccco3)c(=O)[nH]c2c1` (centres undefined) gave KDM4E inh inconclusive, HttQ103 aggreg 3%[9.22 µM], ALDH1A1 block 3.5µM* and HTT cytoprotect -7%[10 µM].
For CCOC(=O)CNC(=O)N1CCCC(CCC(=O)NCc2ccc(F)c(F)c2)C1 (centres undefined) the results were KDM4E inh -9%, HttQ103 aggreg -23%, ALDH1A1 block 32µM* and HTT cytoprotect -24%.
For Nc1cccc2nc3ccccc3cc12 the results were KDM4E inh inconclusive, LMNA splice mod inconclusive, HttQ103 aggreg -12%[9.22 µM], ALDH1A1 block inconclusive, HPGD block inconclusive and HTT cytoprotect -64%.
`O=C(O)c1cccc(NS(=O)(=O)c2ccc(C3CCCCC3)cc2)c1` gave KDM4E inh 6%, LMNA splice mod 17%[46 µM] and ALDH1A1 block 16%.
`CN(C)S(=O)(=O)c1cccc(NC(=S)Nc2ccc(Cl)cc2Cl)c1` gave KDM4E inh 2%, LMNA splice mod -10%, HttQ103 aggreg -15%, ALDH1A1 block 13µM*, HPGD block inconclusive and HTT cytoprotect 7%.
Screening O=C(NC1CCCCC1)c1ccc(-n2cnnn2)cc1 returned KDM4E inh 1%, HttQ103 aggreg 3%[9.22 µM] and HTT cytoprotect 4%[10 µM].
Screening CCOc1ccc(NC(=S)NN(C)C(=S)Nc2ccc(OCC)cc2)cc1 returned KDM4E inh 3%, LMNA splice mod inconclusive, HttQ103 aggreg -24%, ALDH1A1 block 28µM* and HPGD block -14%.
For Cc1ccc(-c2nc(SCC(N)=O)c(C#N)c3c2CCCC3)cc1 the results were KDM4E inh inconclusive, LMNA splice mod 6%, HttQ103 aggreg 10%[1.84 µM], ALDH1A1 block inconclusive, HPGD block inconclusive and HTT cytoprotect 7%.
`O=C(COC(=O)c1ccc(S(=O)(=O)N2CCCC2)cc1)Nc1ccc(N2CCOCC2)cc1` gave KDM4E inh 0%, HttQ103 aggreg 5%, ALDH1A1 block -11% and HTT cytoprotect -15%.
COC(=O)CCCC(=O)N1CCCC(C(=O)c2ccc(OC)cc2C)C1 (centres undefined) was read as KDM4E inh 3%, HttQ103 aggreg -3%[9.22 µM], ALDH1A1 block 2.5µM* and HTT cytoprotect 16%[10 µM].
`CC(C)NC(=O)N1CCCC2(CCN(C(=O)c3csnn3)CC2)C1` gave ALDH1A1 block 5%, HPGD block -2% and HTT cytoprotect 14%.
